Experimental data taken from PubChem BioAssay (Tox21).
Several values for one entry are separate records, joined by “and”; a condition that tells them apart may be missing. Identical values can stand only once. Records with an inconclusive call do not appear. Some compounds were tested as several samples or in several runs, with calls that do not always agree. Activity calls are given as the source filed them. Unless noted, calls come from the whole dose curve; as a rule, active = well fitted curve in the direction sought with a large enough effect in the repeat runs; inconclusive = weak or mixed curves; inactive = no such curve, though single readings can be large; an effect the other way counts as inactive or inconclusive. Starred links: 1 amine or outer side, 2 acyl side, 3 side chain; linkers in the order of their positions; H or OH if unused. Positions of bridges follow the written chain, without caps; N, C: chain ends. Non-standard residues stand in square brackets, D forms with d. Residues, ends and D or L forms follow the SMILES beside them. Chains are numbered I, II in the order given. Actinocin(9to1) = Cc1c2oc3c(C)ccc(C(=O)[*:1])c3nc-2c(C(=O)[*:2])c(N)c1=O; NMeV = CN[C@H](C(=O)O)C(C)C; Sar = CNCC(=O)O

What was measured:
[1] = qHTS assay to identify small molecule antagonists of the glucocorticoid receptor (GR) signaling pathway - cell viability counter screen (AID 720693); note: nearly all actives have a fitted effect of over 55% in size; note: potency is the fitted concentration of half-maximal effect
[2] = qHTS assay for identifying genotoxic compounds that show differential cytotoxicity against isogenic chicken DT40 cell lines with known DNA damage response pathways - wild type cell line (AID 743012); note: nearly all actives have a fitted effect of over 60% in size; note: potency is the fitted concentration of half-maximal effect
Method in brief: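 Using parental DT40 (300 cells/well), compounds delivered in DMSO incubate 40 h at 37 C/5% CO2. CellTiter-Glo reagent then stands 30 min at room temperature, and luminescence gives cell viability.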

[3] = qHTS assay for identifying genotoxic compounds that show differential cytotoxicity against isogenic chicken DT40 cell lines with known DNA damage response pathways - Rev3 mutant cell line (AID 743014); note: nearly all actives have a fitted effect of over 55% in size; note: potency is the fitted concentration of half-maximal effect
[4] = qHTS assay for identifying genotoxic compounds that show differential cytotoxicity against isogenic chicken DT40 cell lines with known DNA damage response pathways - Rad54/Ku70 mutant cell line (AID 743015); note: nearly all actives have a fitted effect of over 60% in size; note: potency is the fitted concentration of half-maximal effect
[5] = qHTS assay to identify small molecule antagonists of the androgen receptor (AR) signaling pathway - cell viability counter screen (AID 743033; note: nearly all actives have a fitted effect of over 45% in size; note: potency is the fitted concentration of half-maximal effect)
[6] = molecular target: Androgen receptor (Homo sapiens) (UniProt P10275); experiment: qHTS assay to identify small molecule antagonists of the androgen receptor (AR) signaling pathway (AID 743035; active = well fitted inhibition curve with a large enough effect in the signal ratio in the repeat runs, not every such curve was filed as active; the % refers to the signal ratio; note: potency is the fitted concentration of half-maximal effect)
Androgen receptor (Homo sapiens), sequence (P10275 whole entry, looked up): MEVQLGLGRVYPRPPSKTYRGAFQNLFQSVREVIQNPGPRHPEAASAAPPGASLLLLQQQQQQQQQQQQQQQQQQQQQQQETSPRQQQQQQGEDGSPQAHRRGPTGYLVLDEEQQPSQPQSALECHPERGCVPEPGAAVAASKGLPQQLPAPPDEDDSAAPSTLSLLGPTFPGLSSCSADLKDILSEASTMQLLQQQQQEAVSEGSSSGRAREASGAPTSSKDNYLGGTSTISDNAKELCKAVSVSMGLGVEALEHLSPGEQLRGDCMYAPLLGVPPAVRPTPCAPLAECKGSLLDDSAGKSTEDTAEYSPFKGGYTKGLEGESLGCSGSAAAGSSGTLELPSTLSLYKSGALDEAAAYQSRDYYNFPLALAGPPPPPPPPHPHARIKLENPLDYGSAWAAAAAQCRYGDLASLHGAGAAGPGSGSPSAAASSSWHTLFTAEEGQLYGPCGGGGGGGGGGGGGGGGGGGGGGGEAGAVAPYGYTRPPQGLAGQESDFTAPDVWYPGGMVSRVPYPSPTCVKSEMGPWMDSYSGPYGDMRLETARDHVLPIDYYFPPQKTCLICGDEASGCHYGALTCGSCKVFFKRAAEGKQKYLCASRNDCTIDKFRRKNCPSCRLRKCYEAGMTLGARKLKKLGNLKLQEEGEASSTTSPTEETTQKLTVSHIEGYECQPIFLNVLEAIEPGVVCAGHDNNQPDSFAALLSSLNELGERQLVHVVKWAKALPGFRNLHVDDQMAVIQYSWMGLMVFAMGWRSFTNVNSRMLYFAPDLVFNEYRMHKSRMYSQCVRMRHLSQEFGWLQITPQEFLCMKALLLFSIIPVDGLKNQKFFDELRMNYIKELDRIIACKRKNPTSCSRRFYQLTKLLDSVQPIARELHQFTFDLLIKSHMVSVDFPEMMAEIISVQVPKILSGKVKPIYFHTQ
Method in brief: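 Using qHTS, AR-UAS-bla GripTite HEK293 cells received compound, then R1881, and were cultured 16 h at 37C/5% CO2 before a 2 h room-temperature LiveBLAzer B/G FRET substrate step and fluorescence measurement.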

[7] = molecular target: Androgen receptor (Homo sapiens) (UniProt P10275); experiment: qHTS assay to identify small molecule agonists of the androgen receptor (AR) signaling pathway using the MDA cell line (AID 743040; note: nearly all actives have a fitted effect of over 20% in size)
Method in brief: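 After a 5 h incubation at 37C and 0% CO2, MDA-kb2 reporter cells were dosed with compounds in DMSO and kept 16 h under the same conditions. Luciferase activity was then read as luminescence with ONE-Glo.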

[8] = molecular target: Androgen receptor (Homo sapiens) (UniProt P10275); experiment: qHTS assay to identify small molecule antagonists of the androgen receptor (AR) signaling pathway using the MDA cell line (AID 743042; note: nearly all actives have a fitted effect of over 55% in size; note: potency is the fitted concentration of half-maximal effect)
Method in brief: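 Antagonist mode: compounds plus R1881 agonist added to MDA-kb2 AR-luc cells, incubated 16 h at 37C. Luciferase reporter luminescence quantified, with multiplexed CellTiter-Fluor readout for cell viability.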

[9] = molecular target: Androgen receptor (Homo sapiens) (UniProt P10275); experiment: qHTS assay to identify small molecule agonists of the androgen receptor (AR) signaling pathway (AID 743036; active = well fitted activation curve with a large enough effect in the signal ratio in the repeat runs, with a control signal flat, not every such curve was filed as active; the % refers to the signal ratio; note: potency is the fitted concentration of half-maximal effect)
Method in brief: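 Activation was read as beta-lactamase FRET signal from LiveBLAzer B/G substrate, added for 2 h at room temperature. Before that, GeneBLAzer AR-UAS-bla GripTite (HEK293) cells had 16 h compound exposure at 37C.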

[10] = qHTS assay to identify small molecule antagonists of the androgen receptor (AR) signaling pathway using the MDA cell line - cell viability counter screen (AID 743041; note: nearly all actives have a fitted effect of over 45% in size; note: potency is the fitted concentration of half-maximal effect)
Method in brief: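 R1881-driven MDA-kb2 AR-luc cells, 3,000/well, were dosed with library compounds for 16 h; cell health came from CellTiter-Fluor fluorescence in the reporter wells.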

Measured: Potency

C/C=C/c1ccc(OCC)c(O)c1
inactive: [1] | [2] | [3] | [4] | [5]

CCOc1ccc2c(c1)C(C)=CC(C)(C)N2
active: [2] 13.3 µM and 13.7 µM | [3] 26.6 µM and 27.2 µM and 17.2 µM | [4] 21.1 µM and 54.2 µM and 15.4 µM
not listed: [9] | [10]
inactive: all other assays above

OCC(CO)N[C@H]1C[C@](O)(CO)[C@@H](O)[C@H](O)[C@H]1O
not listed: [10]
inactive: all other assays above

Oc1c(Cl)cc(Cl)c(Cl)c1Cc1c(O)c(Cl)cc(Cl)c1Cl
inactive: [7]
active: [1] 1.69 µM and 21.8 µM and 19.5 µM | [2] 5.96 µM and 3.05 µM and 4.33 µM | [3] 5.96 µM and 3.05 µM and 3.86 µM | [4] 8.41 µM and 3.05 µM and 3.86 µM | [5] 9.52 µM and 1.54 µM and 1.74 µM | [6] 10.7 µM and 1.74 µM | [10] 13.3 µM and 17.2 µM and 19.3 µM | [8] 13.3 µM and 2.16 µM and 5.45 µM

Cc1cccc(O)c1C
inactive: [1] | [2] | [3] | [4] | [5]

CCc1ccc(C(c2ccc(CC)cc2)C(Cl)Cl)cc1
not listed: [6]
inactive: all other assays above

Nc1cc(S(=O)(=O)O)cc2cc(S(=O)(=O)O)cc(O)c12
inactive: [1] | [2] | [5]
inactive and 61.1 µM (active): [4]
inactive and 24.3 µM (active): [3]

CC(=O)O[C@]1(C(C)=O)CC[C@H]2[C@@H]3C[C@H](C)C4=CC(=O)CC[C@]4(C)[C@H]3CC[C@@]21C
active: [2] 5.31 µM | [3] 3.76 µM and 4.85 µM | [4] 8.41 µM and 21.7 µM
inactive: [1]

OCCOCCN1CCN(C(c2ccccc2)c2ccc(Cl)cc2)CC1 (stereo not given)
active: [2] 38.1 µM | [3] 21.4 µM | [4] 30.2 µM
inactive: [1] | [5]

O=Cc1ccc(Cl)cc1
active: [9] 19.4 µM
not listed: [7]
inactive: all other assays above

Cc1ccnc2c1NC(=O)c1cccnc1N2C1CC1
inactive: [1] | [2] | [3] | [4] | [5]

CC(=O)OCCOCCOCCOC(C)=O
inactive: [1] | [2] | [3] | [4] | [5]

CCN(CC)C(=S)SSC(=S)N(CC)CC
inactive: [1] | [9] | [7]
active: [2] 106 nM and 96.9 nM and 19.8 nM | [3] 119 nM and 96.9 nM and 38.4 nM | [4] 106 nM and 96.9 nM and 68.6 nM | [5] 425 nM and 138 nM and 100 nM | [6] 123 nM | [10] 376 nM and 243 nM and 222 nM | [8] 266 nM and 217 nM and 140 nM

O=C1CC2(CCCC2)CC(=O)N1CCCCN1CCN(c2ncccn2)CC1
inactive and 21.9 µM (active): [5]
active: [2] 21.1 µM and 13.7 µM | [3] 7.7 µM | [4] 21.1 µM and 15.4 µM
inactive: [1]

CC(=O)Nc1ccc(C(=O)CCl)cc1
inactive and 1.72 µM (active): [2]
active: [3] 1.93 µM | [4] 1.72 µM
not listed: [6] | [10]
inactive: all other assays above

Cc1c2oc3c(C)ccc(C(=O)N[C@@H]4C(=O)N[C@H](C(C)C)C(=O)N5CCC[C@H]5C(=O)N(C)CC(=O)N(C)[C@@H](C(C)C)C(=O)O[C@@H]4C)c3nc-2c(C(=O)N[C@@H]2C(=O)N[C@H](C(C)C)C(=O)N3CCC[C@H]3C(=O)N(C)CC(=O)N(C)[C@@H](C(C)C)C(=O)O[C@@H]2C)c(N)c1=O (I: T[dV]P[Sar][NMeV] / II: T[dV]P[Sar][NMeV]; ester I:1-I:C, II:1-II:C; linker I:N-II:N via Actinocin(9to1))
active: [1] 239 nM and 9.5 nM | [2] 6.7 nM and 1.1 nM | [3] 7.5 nM and 0.7 nM | [4] 0.0024 µM | [6] 23.9 nM and 1 nM | [8] 15 nM and 4.2 nM
inactive: [5] | [9] | [7]

CCCOC(=O)c1cc(O)c(O)c(O)c1
active: [2] 13.3 µM and 43.1 µM and 43.3 µM | [3] 15 µM and 27.2 µM and 30.6 µM | [4] 13.3 µM and 27.2 µM and 27.3 µM
inactive: [1] | [5]

CCN(CC)c1ccc2c(C)cc(=O)oc2c1
30.9 µM (active) and inactive: [2]
active: [3] 69.1 µM | [4] 61.6 µM
inactive: [1] | [5]
